NadD inh: inhibitors of Staphylococcus aureus NadD; purified NadD enzyme, colorimetric absorbance read-out; inhibition, % at 20 µM; 360,000 compounds, 0.78% hits; AID 602399; in the data active = inhibition above about 26%
Myeloid diff 2: promotes myeloid progenitor differentiation; ER-HoxA9 myeloid progenitors, lysozyme-GFP differentiation, flow cytometry; calls only at 10 µM; 360,000 compounds, 1% hits;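 active = normalized GFP-positive differentiation at or above the plate's own cutoff, the solvent-only control mean plus 3 SD; inconclusive = no clear call, values can overlap the other calls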;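 also: cells exposed to compound for four days before flow analysis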
NRP1-CendR mod: NRP-1/CendR interaction modulation. 360,000 compounds, 0.85% hits. inhibition, % at 25 µM. O14786. FAM-RPARPAR peptide binding to NRP-1, fluorescence polarization;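 active = inhibition or corrected inhibition above about 18%, plus a signal ratio from 0.5 to 1.5, limit read from the data, passing the limit was not always enough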
FAS TE block: inhibitors of human fatty acid synthase thioesterase domain; recombinant FAS-TE, OMFH fluorogenic substrate, fluorescence endpoint; inhibition, % at 15 µM; 360,000 compounds, 0.67% hits; P49327;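 active = compounds whose normalised, plate-corrected inhibition of enzyme fluorescence in the single-dose primary screen is 50% or more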;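 also: 0% = DMSO with enzyme and 100% = substrate without enzyme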
CRFR2-BP antag: antagonists of CRF-binding protein/CRF-R2 receptor complex; inhibition, % at 11.8 µM; HEK293 CRF-R2/CRF-BP, CRF-induced calcium fluorescence; 350,000 compounds, 0.59% hits;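 active = inhibition of the ligand-induced calcium signal above about 50% at the single tested concentration, limit read from the data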
NadD conf: confirmation of Staphylococcus aureus NadD inhibitors; 2,000 compounds, 13% hits; shares compounds with NadD inh; purified S. aureus NadD, colorimetric enzyme assay; inhibition, % at 20 µM; in the data active = inhibition mostly above about 42%, no sharp cut-off; inactive = mostly below about 42%
The depositor's hits bear a star; i = inactive; ? = inconclusive; . = no result given. An excerpt weighted towards active compounds, which were near 3.6% of everything screened.

SMILES | NadD inh | Myeloid diff 2 | NRP1-CendR mod | FAS TE block | CRFR2-BP antag | NadD conf
Cc1ccc(C)c(NC(=S)N(Cc2ccc(Cl)cc2)Cc2ccc(C(=O)O)cc2)c1 | 8 | i | 3 | 4 | 6 | .
Cc1cccn2c(=O)c(/C=C(\C#N)C(=O)NCc3ccco3)c(N3CCC(C(N)=O)CC3)nc12 | 1 | i | -13 | 40 | -4 | .
Cc1nc(NC(=O)CN2CCN(c3cccc(Cl)c3)CC2)sc1C(=O)N(C)C | 0 | i | 11 | -3 | 6 | .
CN(C)/C=C1\C(=O)N(c2ccc(Cl)c(Cl)c2)CS1(=O)=O | 33* | i | 15 | 4 | 0 | -1
O=C1CSC(=S)N1N=Cc1c(F)cccc1Cl | 16 | i | -14 | -4 | 29 | .
CC(Cc1ccccc1)C(=O)NCc1ccncc1 (stereo not given) | -4 | i | 6 | -4 | 6 | .
Cc1nn(Cc2ccc(Cl)c(Cl)c2)c(C)c1NC(=O)c1cn(-c2ccccc2)nc1-c1ccccc1 | 33* | i | 6 | 28 | 7 | 34
O=S(=O)(c1ccc(NC(=S)N/N=C/c2ccc(Oc3ccccc3)cc2)cc1)N1CCOCC1 | 28* | i | 8 | 11 | -1 | -3
COc1ccccc1NS(=O)(=O)c1cccc(C(=O)N/N=C/c2cn(-c3ccccc3)nc2-c2ccccc2)c1 | 33* | i | -11 | 42 | -13 | 25
O=C(NCc1ccco1)c1cc([N+](=O)[O-])ccc1N1CCCCC1 | -3 | i | 4 | 14 | 46 | .
O=C1NC[C@H](Cc2ccc(O)cc2)N(C[C@@H]2CCCN2C[C@H](Cc2ccccc2)N2C[C@H](Cc3ccc(O)cc3)N(CC3CCCCCC3)C(=O)C2=O)C1=O | 39* | i | 6 | 19 | . | 46
Cc1ccc(C(=O)N(Nc2nc3ccccc3s2)C(=O)c2ccc(C)cc2)cc1 | 8 | i | -6 | -5 | -30 | .
CCOc1ccc(-c2nc(CN3CCCCC3CCn3cccn3)c(C)o2)cc1 (stereo not given) | -5 | i | -4 | -3 | 6 | .
Oc1ccc(C[C@H]2CNC(=S)N2CC2CCCN2C[C@H](Cc2ccc(O)cc2)N2C[C@H](Cc3ccc(O)cc3)N(CC3CCCCC3)C2=S)cc1 (stereo not given in full) | 48* | i | -9 | -68 | 0 | 47
CC(C)c1ccc(NC(=O)Nc2cc3sccc3n2C)cc1 | 42* | i | -18 | 1 | -2 | 27
CN(C)c1ccc(C(=O)N2CCCC(CCC(=O)N3CCN(c4ccccn4)CC3)C2)cc1 (stereo not given) | 0 | i | 8 | -1 | -9 | .
Cc1cc(-c2cc(N)n(-c3ccccc3)n2)c(C)n1C1CCCC1 | 32* | i | -26 | 2 | 8 | 12
CC[n+]1c(/C=C/N(C)c2ccccc2)oc2ccccc21 | -7 | ? | -102 | -19 | -26 | .
O=C(CNc1cccc(Br)c1)Nc1ccc(S(=O)(=O)N2CCCCC2)cc1 | 9 | i | 7 | 26 | 0 | .
CCn1c(SCC(=O)Nc2oc(-c3ccccc3)c(-c3ccccc3)c2C#N)nnc1-c1ccco1 | 29* | i | -10 | 30 | 14 | 44
C/C=C\C=C\C(=O)Nc1cccc(C2=NOC3(C2)C[C@@H](C(N)=O)N(C(=O)C(c2ccccc2)c2ccccc2)C3)c1 (stereo not given in full) | 39* | i | -16 | 2 | -3 | 55*
COc1ccc2c(Cl)c(C(=O)OCC(=O)c3ccc4c(c3)NC(=O)CO4)sc2c1Cl | 40* | i | -13 | -3 | 0 | 0
Nc1c(S(=O)(=O)c2ccccc2)c2nc3ccccc3nc2n1/N=C/c1ccco1 | 37* | i | -142 | 24 | -6 | 4
CC1CCN(C(=O)COC(=O)COc2ccccc2C#N)CC1 | 1 | i | 1 | -8 | -8 | .
COc1cccc(/C=C2/Sc3ccc(C(=O)NCCN4CCCCCC4)cc3NC2=O)c1 | 42* | ? | 5 | -8 | -22 | -2
SMILES | NadD inh | Myeloid diff 2 | NRP1-CendR mod | FAS TE block | CRFR2-BP antag | NadD conf
CC(=O)Nc1cccc(-c2ccnc3c2CC(C(=O)Nc2ccc(C(C)C)cc2)O3)c1 (stereo not given) | 3 | i | -8 | 14 | . | .
Cc1cc2c(N)cccc2nn1 | 37* | i | 41* | -3 | 12 | 0
Cc1cc(C)cc(-n2c(=O)c3ccccc3n(CC(=O)NCC3CCCO3)c2=O)c1 (stereo not given) | 0 | i | 0 | -2 | -5 | .
O=C(CCN1C(=O)C2CC=CCC2C1=O)Nc1nccs1 (stereo not given) | -5 | i | 19 | -9 | -18 | .
O=[N+]([O-])c1sccc1CS(=O)(=O)c1ccccc1 | -3 | i | -6 | -1 | -6 | .
Cc1c(C(=O)NNC(=O)c2ccccc2O)oc2ccc(Br)cc12 | 30* | i | -26 | 10 | 16 | 56*
CCn1c2ccccc2c2cc(NC(=O)COC(=O)c3ccc(NC(=O)CC#N)cc3)ccc21 | 64* | i | -47 | 7 | -2 | 40
CCOc1cc(N2CCOCC2)c(OCC)cc1NC(=O)CN1C(=O)NC(CC)(c2ccc(F)cc2)C1=O (stereo not given) | -2 | i | -16 | -1 | -5 | .
O=C(c1ccccc1)c1coc2c1C(=O)c1ccccc1C2=O | -5 | i | 13 | -1 | -7 | .
Cc1ccc2c(c1)[C@H]1[C@H](CO2)[C@H](c2ccccc2)[C@]2(C)C(=O)N(Cc3ccccc3)CC(=O)N12 | 1 | i | 0 | 20 | -7 | .
CC(C)c1ccc(/C=C2\SC(=O)N(CC(=O)NCCCn3ccnc3)C2=O)cc1 | 34* | i | 9 | -18 | -24 | -5
CCc1nc2ccc(C(=O)N(C)Cc3ccco3)cn2c1N(C)CCCc1ccccc1 | 2 | i | -1 | 17 | . | .
COc1cc(NCCCn2ccc(NC(=O)OCc3ccccc3)nc2=O)cc(OC)c1OC | 0 | i | -4 | -6 | 19 | .
CCOc1ccc(CCN2C(=S)N([C@@H](Cc3ccccc3)CN3CCCC3CN3C(=S)NC[C@@H]3Cc3ccccc3)C[C@@H]2Cc2ccc(O)cc2)cc1 (stereo not given in full) | 50* | i | -24 | -133 | . | 8
O=C(CSc1nnc2c3ccccc3c3ccccc3c2n1)Nc1ccccc1F | 42* | . | -39 | -12 | 25 | 3
Cc1ccc(CSCC(=O)N(CCC(C)C)c2c(N)n(Cc3ccccc3)c(=O)[nH]c2=O)cc1 | 3 | i | -11 | -16 | 6 | .
N#Cc1sc2nc(-c3ccccc3)cc(-c3ccco3)c2c1N | 32* | i | -18 | 17 | -8 | 8
c1csc(-c2nc(N3CCOCC3)c3ccccc3n2)c1 | -7 | i | -3 | 12 | -27 | .
N#C/C(=C\c1cn(-c2ccccc2)nc1-c1cc2ccccc2o1)c1nc2ccccc2[nH]1 | 29* | i | -78 | 2 | -45 | 12

Source: PubChem (several laboratories)
